Test results reported in the supplement of paper PMC6555819.

Assays:
Assay in all cases: PBM binding z-score (relative to random genomic background probes); higher = stronger binding; sequences stand for … in GC…GCGATTGACAGCGTAGAATGAAGG
[1] = tested on: PPARg:RXRa DBDmut IVT, anti-RXR (DBD mutation: RXRa K156A/R161A, NR concentration 270 nM, RXRa partner concentration 90 nM)
Outline: (§1)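 Ligand-free nuclear receptor dimers were applied to custom Agilent 4×180K protein-binding microarrays whose double-stranded probes carried direct-repeat seeds, single-nucleotide variants, half-site ablations and random human genomic background sequences in 34-nt variable regions. Incubation lasted 1 h. Binding z-scores were computed against the random background probes from regression-normalized fluorescence.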

[2] = tested on: PPARg:RXRa IVT, anti-PPARg (NR concentration 270 nM, RXRa partner concentration 90 nM)
Outline: as §1

[3] = tested on: PPARg DBDmut:RXRa IVT, anti-PPARg (DBD mutation: PPARg1 K132A/R137A, NR concentration 270 nM, RXRa partner concentration 90 nM)
Outline: as §1

[4] = tested on: PPARg DBDmut IVT, anti-PPARg (DBD mutation: PPARg1 K132A/R137A, NR concentration 270 nM)
Outline: as §1

[5] = tested on: PPARg homodimer (NR concentration 180 nM)
Outline: as §1

[6] = tested on: PXR:RXRa (NR concentration 270 nM, RXRa partner concentration 90 nM)
Outline: as §1

[7] = tested on: PXR homodimer (NR concentration 270 nM)
Outline: as §1

[8] = tested on: RARa:RXR (NR concentration 270 nM, RXRa partner concentration 90 nM)
Outline: as §1

[9] = tested on: RARa homodimer (NR concentration 270 nM)
Outline: as §1

[10] = tested on: RARb:RXRa (NR concentration 270 nM, RXRa partner concentration 90 nM)
Outline: as §1

[11] = tested on: RARb homodimer (NR concentration 270 nM)
Outline: as §1

[12] = tested on: RARg:RXRa (NR concentration 270 nM, RXRa partner concentration 90 nM)
Outline: as §1

[13] = tested on: RARg homodimer (NR concentration 270 nM)
Outline: as §1

[14] = tested on: RXRa DBDmut IVT, anti-RXR (DBD mutation: RXRa K156A/R161A, NR concentration 90 nM)
Outline: as §1

[15] = tested on: RXRa homodimer (NR concentration 180 nM)
Outline: as §1

[16] = tested on: THRa:RXRa (NR concentration 90 nM, RXRa partner concentration 90 nM)
Outline: as §1

[17] = tested on: THRa homodimer (NR concentration 90 nM)
Outline: as §1

[18] = tested on: VDR:RXRa (NR concentration 270 nM, RXRa partner concentration 90 nM)
Outline: as §1

[19] = tested on: VDR homodimer (NR concentration 270 nM)
Outline: as §1

Sequence	PBM binding z-score [1]	PBM binding z-score [2]	PBM binding z-score [3]	PBM binding z-score [4]	PBM binding z-score [5]	PBM binding z-score [6]	PBM binding z-score [7]	PBM binding z-score [8]	PBM binding z-score [9]	PBM binding z-score [10]	PBM binding z-score [11]	PBM binding z-score [12]	PBM binding z-score [13]	PBM binding z-score [14]	PBM binding z-score [15]	PBM binding z-score [16]	PBM binding z-score [17]	PBM binding z-score [18]	PBM binding z-score [19]
CATACTAGGTCACGAAAGGTCAAAGTCGAATGAC	7.83	8.34	2.56	1.91	3.01	7.08	3.85	7.57	4.19	5.65	5.99	7.94	8.68	2.83	8.69	5.16	2.91	6.92	4.71
TCTTGTAGATCAACAGGAGGTCAAGAAAGATCGA	1.49	2.17	0.588	0.144	1.8	3.74	0.715	4.01	0.649	2.84	3.47	4.04	2.84	0.518	3.64	3.02	0.86	3.14	0.803
ACAGACAGGTGAGTGAAGGTAACCCAGCTGGACG	0.473	0.884	0.557	-0.411	0.0822	-0.299	-0.316	0.365	-0.386	0.623	0.564	0.107	0.469	-0.852	0.562	1.63	0.00911	-0.336	-0.164
GCGACTGGGGCAAAGCAGGGTACCATAAGGTTGG	3.87	3.24	-0.359	-0.643	-0.201	-0.102	-0.367	0.315	-0.579	0.894	0.665	0.296	0.341	-0.678	0.287	1.61	-0.383	-0.276	-0.139
CAAACTAGGTCACAGAGGTCAGAGTCCGTGCGTA	8.64	9.29	2.49	1.4	4.05	5.59	7.79	5.97	1.84	5.11	5.34	6.58	7.37	3.02	6.43	4.37	2.49	7.34	4.93
ATCTCTAGGTGAAGTTCAGTGAAAGATCGATAGA	4.94	4.09	1.05	1.05	0.329	0.872	0.828	0.684	0.618	1.7	1.53	1.3	1.46	0.512	0.437	1.19	0.0183	0.563	0.509
TCGAGTAGGTTACCAATGGGGCTTTCAGCTTTCT	3.39	2.45	-0.964	0.0286	-0.411	-0.0679	-0.767	-0.0921	-1.47	0.762	0.0343	0.0207	0.23	0.35	0.16	-0.122	-0.536	-0.42	-0.784
CCTAGTGGGCCACGAAAGGTCATTGATTCAGTGA	5.45	5.59	0.164	-0.293	2.95	5.35	1.17	5.06	0.966	3.93	4.68	4.71	4.64	0.0516	5.09	3.82	0.453	4.05	1.99
TAGCCTAGGTCATGCGGGCCCGTATAGTGTCGGC	1.87	3.05	-0.348	0.0155	0.405	1.07	-0.531	2	-0.428	3.62	2.9	3.77	4.19	0.324	3.06	3.06	1.33	1.97	0.149
AATCGGAGGACAAAGGTCAGAGCTACGCCAGTGA	0.506	4.15	0.0778	-0.0229	2.97	3.75	0.501	4.48	0.693	4.54	4.37	5.79	4.98	0.662	4.98	3.55	0.579	3.23	1.36
GATACATGGTCAGCTAGAGGCCAGAGTATGGAAA	-0.61	0.0448	-1.36	-0.885	-0.578	-0.344	-0.0734	-0.157	-0.619	0.819	0.679	1.39	0.818	-0.556	0.128	-0.168	-1.01	-0.32	-0.418
CGAACTAGGTCATCCAGGACAGGGAATACATTGA	7.79	8.34	3.98	2.59	1.77	1.6	0.593	2.36	0.244	3.78	2.82	3.79	4.29	2.17	2.65	3.52	1.93	4.1	1.73
ATCGACAGGTCGTGAGGTGAGTATACAGAAAGGC	-0.42	0.86	-0.374	-0.491	0.776	0.904	0.267	1.86	0.537	1.88	1.39	2.07	1.67	0.0757	2.17	2.38	1.28	1.12	0.435
CCTAGTTGGTCAGGAGGTGACACACCGGATATGA	0.676	2.36	0.321	-0.109	1.41	0.171	0.895	0.496	0.818	1.25	1.48	1.12	1.22	-0.691	0.768	1.18	0.64	0.277	0.232
CCGAGTATGTTATGGGGCATTCAGGCAACGGTGA	0.63	0.892	-0.0498	-0.0954	0.937	0.0662	0.093	0.394	0.535	0.242	0.485	0.112	0.276	0.833	0.294	0.302	0.125	-0.0094	0.00991
